According to PubChem BioAssay (Tox21):
Records with an inconclusive call do not appear. Entries that show only a call come without a potency. Calls of active or inactive are those of the source. Calls follow the shape of the dose curve; as a rule, active = well fitted cell-killing curve with a large enough effect in the repeat runs; inconclusive = weak or mixed curves, or effect the other way; inactive = flat fitted curve, though single readings scatter.

Columns and labels:
[1] = cAMP Responsive Elements (CRE) small molecule antagonists, cell-based qHTS assay: qHTS cell viability counter screen (AID 2060913); also: nearly all actives have a fitted effect of over 40% in size
Summary of the method: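 Viability of NKH477-stimulated (0.25 uM final) CRE-bla HEK293T cells is measured by CellTiter-Glo luminescence following 3 hrs compound exposure at 37 C.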

[2] = cAMP Responsive Elements (CRE) small molecule agonists, cell-based qHTS assay: qHTS cell viability counter screen (AID 2060914);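 also: viability read after 3 h of compound exposure; nearly all actives have a fitted effect of over 50% in size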
Summary of the method: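 Cells are seeded and incubated 18 h, treated with compounds in DMSO for 3 h, read for the bla reporter, then given CellTiter-Glo; luminescence is measured after 30 min at room temperature.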

| Compound | Potency [1] | Potency [2] |
| --- | --- | --- |
| CNC(=O)c1cnn(-c2nc(N)c3ncn([C@@H]4O[C@H](CO)[C@@H](O)[C@H]4O)c3n2)c1 | inactive | inactive |
| OCCOCC#CCOCCO | inactive | inactive |
| C=C(C)C(=O)OCCNC(C)(C)C | inactive | inactive |
| CCCCN(CCCC)CCCC | inactive | inactive |
| O[C@@H](c1cc(C(F)(F)F)nc2c(C(F)(F)F)cccc12)[C@H]1CCCCN1 | inactive | inactive |
| COC(C)(C)OC | inactive | inactive |
